This is an account of results in PubChem BioAssay (Tox21).

“And” between values parts separate entries of the source, which are not always exact repeats. Identical values can stand only once. Records with an inconclusive call do not appear. Entries that show only a call come without a potency. The source made the active and inactive calls. Calls follow the shape of the dose curve; as a rule, active = well fitted cell-killing curve with a large enough effect in the repeat runs; inconclusive = weak or mixed curves, or effect the other way; inactive = no such curve, though single readings can be large or run the other way. Positions of bridges follow the written chain, without caps; N, C: chain ends. Non-standard residues stand in square brackets, D forms with d. Residues, ends and D or L forms follow the SMILES beside them. *: point of attachment. X1 = CC[C@@H](C)[C@@H](N)C1=N[C@H](C(=O)*)CS1; d(aIle) = CC[C@H](C)[C@@H](N)C(=O)O; dOrn = NCCC[C@@H](N)C(=O)O
Potency is read from the fitted curve at half-maximal effect.

The test is described as follows: qHTS assay for identifying genotoxic compounds that show differential cytotoxicity against isogenic chicken DT40 cell lines with known DNA damage response pathways - wild type cell line (AID 743012). Also: nearly all actives have a fitted effect of over 60% in size. As to conditions: DT40 wild type chicken cells viability, CellTiter-Glo, 40 h; series mostly up to 68.4 µM. The text has this: U.S. Tox21 Program National Center for Advancing Translational Sciences [NCATS] NIH Chemical Genomics Center [NCGC] U.S. Environmental Protection Agency [EPA] National Institutes of Environmental Health Sciences [NIEHS] National Toxicology Program [NTP] U.S. Food and Drug Administration [FDA] Tox21 Assay Overview: DNA repair pathways play a critical role in cellular homeostasis by repairing DNA damage induced by endogenous processes and xenobiotics. Isogenic chicken DT40 cell lines deficient in different DNA repair pathways can be used to identify genotoxic compounds and aid in characterizing the nature of the DNA damage induced. Two DNA repair-deficient cell lines with disrupted genes, Rad54/Ku70 or Rev3, were used to screen the Tox21 10K compound library. Possible genotoxicity was based on the presence of a significant increase in cytotoxicity in one or more of the DNA repair-deficient cell lines compared to that observed in the parental DNA repair-proficient cell line. CellTiter Glo viability assay (Promega, Madison, WI) was used to measure cell viability in these cells after compound treatment. This assay includes the data from the wild type cell line.
Tox21 Assay Protocol Summary: 300 DT40 wild type cells in 5 uL/well were dispensed into white, solid-bottom 1536-well plates using a Multidrop Combi (ThermoFisher Scientific, Waltham, MA) dispenser. After the assay plates were incubated at 37 C/5% CO2 for approximately 0.5 hour, 23 nL of compounds dissolved in DMSO, positive controls or DMSO only was transferred into the assay plate by a pintool work station (Kalypsys, San Diego, CA). The assay plates were incubated at 37 C/5% CO2 for 40 hours. After 5 uL per well of CellTiter-Glo reagent was added into each well of the assay plates, the plates were incubated for 30 min at room temperature and the luminescence intensity of the plates was measured using a ViewLux (PerkinElmer, Shelton, CT) plate reader.
Turning to `COc1cccc2c1[C@@H]1CN(CCCCn3c(=O)[nH]c4c(sc5ncc(-c6ccccc6)nc54)c3=O)C[C@@H]1CO2`, the Potency was 13.3 µM (active).

Turning to `Cc1cc(N)c2ccccc2[n+]1CCCCCCCCCC[n+]1c(C)cc(N)c2ccccc21`, the Potency was 2.54 µM (active).

As to `Cc1ncc(C[n+]2csc(CCOP(=O)(O)O)c2C)c(N)n1`, the Potency entry was “inactive”.

For the compound `O=C1c2ccccc2CN2C(=O)c3ccccc3CN12`, the Potency result was “inactive”.

Turning to `CN[C@H]1CC[C@@H](c2ccc(Cl)c(Cl)c2)c2ccc(S(N)(=O)=O)cc21`, the Potency was 13.7 µM (active).

Take `O=C1OC(=O)c2cc(-c3ccc4c(c3)C(=O)OC4=O)ccc21`: the Potency was 17.2 µM (active).

As to `Clc1nc(C(Cl)(Cl)Cl)c(Cl)c(Cl)c1Cl`, the Potency was 21.7 µM (active).

Regarding `CCOc1ccc(S(=O)(=O)O)c2cccnc12`, the Potency result was “inactive”.

Take `Cc1cc(Br)ccc1NC(=O)CCl`: the Potency was 5.45 µM (active).

In the case of `CCCCCCCCCCCC[n+]1ccc2ccccc2c1`, the Potency is 0.168 µM (active).

In the case of `NCCCC(=O)O`, the Potency entry is “inactive”.

Turning to `Nc1c(CC(=O)O)cccc1C(=O)c1ccccc1`, the Potency result was “inactive”.

As to `CCCC(CCC)C(=O)OC1C[C@H]2CC[C@@H](C1)[N+]2(C)C` (stereo not given in full), the Potency result is “inactive”.

For the compound `O=C1CCCCCCCCCCCCCC1`, the Potency entry was “inactive”.

Consider `CNCCC=C1c2ccccc2CCc2ccccc21`, for which the Potency was 6.68 µM (active).

For `O=c1[nH]c(=O)n([C@H]2C[C@H](O)[C@@H](CO)O2)cc1/C=C/Br`, the Potency result was “inactive”.

For the compound `CN(Cc1ccccc1)Cc1ccccc1`, the Potency entry is “inactive”.

Regarding `CN[C@@H]1[C@@H](O[C@H]2O[C@H](CO)[C@@H](N)[C@H](O)[C@H]2O)O[C@H]2C[C@@H](N)[C@@H](O[C@H]3[C@H](O)[C@@H](O)[C@H](N)C[C@@H]3N)O[C@@H]2[C@@H]1O`, the Potency entry is “inactive”.

Turning to `C=CC[N@@+]12CC[C@@]34c5ccccc5N5/C=C6/[C@H]7C[C@H]8[C@@]9(CC[N@@+]8(CC=C)C/C7=C/CO)c7ccccc7N(/C=C(/[C@@H](C[C@@H]31)/C(=C\CO)C2)[C@H]54)[C@@H]69`, the Potency entry was “inactive”.

Turning to `NCCO/C=C/[C@H](N)C(=O)O`, the Potency entry is “inactive”.

With `NC(=S)NS(=O)(=O)c1ccc(N)cc1`, the Potency entry is “inactive”.

Consider `O=P(O)(O)CP(=O)(O)O`, for which the Potency result was “inactive”.

`CCCCC[C@H](O)/C=C/[C@@H]1[C@@H](C/C=C\CCCC(=O)O)[C@@H](O)C[C@H]1O`: the Potency entry was “inactive”.

With `c1ccc(-c2ccc(C(c3ccccc3)n3ccnc3)cc2)cc1` (stereo not given), the Potency was 10.6 µM (active).

With `C[C@H](O)CN(C)C`, the Potency entry was “inactive”.

For `O=C1CC[C@@H](C(=O)N[C@H]2C[C@@H]2c2ccccc2)N1`, the Potency result is “inactive”.

Regarding `CC[C@@H](C)[C@@H](N)C1=N[C@H](C(=O)N[C@@H](CC(C)C)C(=O)N[C@@H](CCC(=O)O)C(=O)N[C@@H](C(=O)N[C@@H]2CCCCNC(=O)[C@@H](CC(N)=O)NC(=O)[C@@H](CC(=O)O)NC(=O)[C@@H](Cc3cnc[nH]3)NC(=O)[C@@H](Cc3ccccc3)NC(=O)[C@@H]([C@H](C)CC)NC(=O)[C@@H](CCCN)NC2=O)[C@@H](C)CC)CS1` (X1-LE[d(aIle)][dK][dOrn][dI][dF][dH][dD][dN]; lactam 4-C), the Potency result was “inactive”.

With `O=C1c2ccccc2C(=O)C1c1ccc(F)cc1`, the Potency result was “inactive”.

`CO/N=C(\C(=O)N[C@@H]1C(=O)N2C(C(=O)[O-])=C(C[n+]3ccc(N)n3CCO)CS[C@H]12)c1csc(N)n1`: the Potency result was “inactive”.

Take `C=C1C(=C/C=C2\CCC[C@]3(C)[C@@H]([C@H](C)CCCC(C)C)CC[C@@H]23)C[C@@H](O)C[C@@H]1O`: the Potency was 5.96 µM (active).

As for `CCCCCCCCOC(=O)c1cc(O)c(O)c(O)c1`, the Potency was 0.545 µM (active).

For the compound `N[C@@H](Cc1cnc[nH]1)C(=O)O`, the Potency result was “inactive”.

For `NC(N)=NCc1cccc(I)c1`, the Potency is 5.96 µM (active) and 8.41 µM (active).

With `CN1CCN(c2ccccc2/C=C2\SCCN(c3ccc(Cl)c(Cl)c3)C2=O)CC1`, the Potency was 4.33 µM (active).

For `CCOc1ccc([N+](=O)[O-])cc1`, the Potency was 62 µM (active).

`C/C(=C(/CCO)SSCC1CCCO1)N(C=O)Cc1cnc(C)nc1N` (stereo not given): the Potency is 23.7 µM (active) and 11.9 µM (active).

For `CCc1cn([C@H]2C[C@H](O)[C@@H](CO)O2)c(=O)[nH]c1=O`, the Potency entry is “inactive”.

In the case of `NC(=O)CC[C@@H]1NC(=O)[C@H](Cc2ccccc2)NC(=O)[C@H](Cc2ccc(O)cc2)NC(=O)[C@@H](N)CSSC[C@@H](C(=O)N2CCC[C@H]2C(=O)N[C@@H](CCCN=C(N)N)C(=O)NCC(N)=O)NC(=O)[C@H](CC(N)=O)NC1=O`, the Potency result was “inactive”.

Consider `C1CCc2nnnn2CC1`, for which the Potency result is “inactive”.

Take `CC(C)(S)C(=O)N[C@@H](CS)C(=O)O`: the Potency result was “inactive”.
